From PMC13494018
Unmarked numbers belong to inactive results. No rule for the calls is given here.

Target: PDL1, Q9NZQ7
Sequence (Q9NZQ7 whole entry): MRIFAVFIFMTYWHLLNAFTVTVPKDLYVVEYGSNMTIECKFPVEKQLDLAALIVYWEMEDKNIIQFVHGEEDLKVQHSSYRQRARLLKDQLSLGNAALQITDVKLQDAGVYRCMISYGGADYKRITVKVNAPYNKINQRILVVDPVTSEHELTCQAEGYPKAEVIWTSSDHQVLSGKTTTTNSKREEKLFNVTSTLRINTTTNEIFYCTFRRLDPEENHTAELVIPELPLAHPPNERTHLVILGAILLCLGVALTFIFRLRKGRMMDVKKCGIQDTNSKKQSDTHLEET

B1: d8r1_design_ppi_282_dldesign_0_cycle1_af2pred (protein)
chain: STDEELAAKAAALANLNKALAIATKFDPSVLADFKKIASLILDPNKKEEAVKLLNEKAKEAEAKDPAAGAALKAAAEEAKKI
Q: For B1, which “binding in a display sort” value is on record?
A: not found

B2: d8r1_design_ppi_286_dldesign_0_cycle0_af2pred (protein)
chain: SNEENAENLRLAGRAIEGVAESASAKQTADHLNNVATAAAKIDAETGKKLKAIGEEVLKTGDAKEGGEKAKKVLEEAAEKFK
Q: Which “binding in a display sort” value does the source give for B2 here?
A: not found

B3: d8r1_design_ppi_321_dldesign_0_cycle1_af2pred (protein)
chain: GSNFEKAYYAGEAYSYAYAAVKEAKALVKALGDAAKPLLDEAEALLKKIEEVLKNGNLEEAKKMLEEAKALLEKVKAA
Q: With B3 as the binder, how does the “binding in a display sort” value read?
A: binds (active)

B4: d8r1_design_ppi_705_dldesign_0_cycle1_af2pred (protein)
chain: MSKLTQAMLHYGRALAAAVALADDPEAAGKAVSAEMAEAAKVAAAGSPEVQKQALEAGEIIVEQIKKVNPEVGAKAAEAVKTTLAKL
Q: With B4 as the binder, how does the “binding in a display sort” value read?
A: not found

B5: d8r1_design_ppi_790_dldesign_0_cycle1_af2pred (protein)
chain: KAEEAKALAEKAIAAAPDVDAAAEEIAAAVKLGTGEALVAAARAAAAAIRALGDPAAQARLLELAREHGSRTYAAVAAGLAIARAEAA
Q: How did the “binding in a display sort” value turn out when B5 was run?
A: not found

B6: d8r1_design_ppi_1323_dldesign_0_cycle1_af2pred (protein)
chain: MKASIKHLIEQAKKYAKEAKETGSDALARAAASAAAAAAVLAKEAGDKELAKEAEKVAKEIAEVAPPSIAKYAKEAAKLAAE
Q: B6 was tested. Which “binding in a display sort” value did it give?
A: not found

B7: d8r1_design_ppi_1423_dldesign_0_cycle0_af2pred (protein)
chain: STAEKIAKYNKFAEEAKAAAKRVAEEGEEAAKEAIETLKKLAKESDAETAETLNKLAEIAEEGGGSAALAAMQAAAVHFANKAAKLAA
Q: With B7 as the binder, how does the “binding in a display sort” value read?
A: not found

B8: d8r1_design_ppi_1356_dldesign_0_cycle0_af2pred (protein)
chain: SAELIAQTARAGAVMLAAGIAGTPEAAANAAAGTSLLLKAKAESTGSEELKALAERAAAAAATLKADPAAGRAALAALRDELEKLAK
Q: B8 was tested. Which “binding in a display sort” value did it give?
A: not found

B9: d8r1_design_ppi_786_dldesign_0_cycle1_af2pred (protein)
chain: SEEKEKLKKLAEKARAGAEAAKADPSKAAEYGKEAYELAKEALPESIAELFKKAVEKNPVSGLAFLAAYAKYKAES
Q: For B9, which “binding in a display sort” value is on record?
A: not found

B10: d8r1_design_ppi_820_dldesign_0_cycle1_af2pred (protein)
chain: AAEAQALLQTFEANVEGAKMMGEASSLPALVRYHAITKTSATLAARAKELGLEEAAAQIEARGKELAAEAKAGLEKELAA
Q: How did the “binding in a display sort” value turn out when B10 was run?
A: not found

B11: d8r1_design_ppi_487_dldesign_0_cycle0_af2pred (protein)
chain: AAAEAAKAALAAEGERLLEEAERNLKIAKEGNGEEAAKASRNTLLNLAELTKLADEAAAADPAAGKVGAELLARLREILREIEAVNLA
Q: B11 was tested. Which “binding in a display sort” value did it give?
A: not found

B12: d8r1_design_ppi_59_dldesign_0_cycle1_af2pred (protein)
chain: MSELSEKLIEAAIAAHRAAAELAALGAPAEAAAHRAKAAKLFGEARKLIQEGDEEKAKKALEEAEALAAAAAAAAKKARAAAAAA
Q: How did the “binding in a display sort” value turn out when B12 was run?
A: not found

B13: d8r1_design_ppi_679_dldesign_0_cycle1_af2pred (protein)
chain: ATAEARRAVVEEAIARITAALADRPQWAAKAAAVLERGARLGREAEAARAVAAMLEVLGYTEAAAVAAEAAERIAAL
Q: Which “binding in a display sort” value does the source give for B13 here?
A: not found

B14: d8r1_design_ppi_305_dldesign_0_cycle1_af2pred (protein)
chain: AEEALKLLAEAAAAASPEVAALANQALALLKQAENPEAMKQAIALLNAAYLAADPAIQPLIRRALQLAMQVLAKADR
Q: Which “binding in a display sort” value does the source give for B14 here?
A: not found

B15: d8r1_design_ppi_645_dldesign_0_cycle0_af2pred (protein)
chain: KLEEAKEKLEKGKELLKKAKEDPENAIEYAKEALKEFSEASRLAAEAAKDEEYKEEAEELLKEANKLASEATQLLAKKASEEEK
Q: With B15 as the binder, how does the “binding in a display sort” value read?
A: not found

B16: d8r1_design_ppi_568_dldesign_0_cycle0_af2pred (protein)
chain: AGEALNLAARGLIAAGEAGDAEAAAQAAALLAKATAALAAGDEAAAKAYAAEAAAVADPEKAPEAEAVKAAAAA
Q: B16 was tested. Which “binding in a display sort” value did it give?
A: not found

B17: d8r1_design_ppi_290_dldesign_0_cycle1_af2pred (protein)
chain: SKAEAEKLKAQIEAAKAAGVAGDAATAAAAIAAITALADQAAALDPEYAAEVVNAANKAMLAVGDAREAKAAA
Q: For B17, which “binding in a display sort” value is on record?
A: not found

B18: d8r1_design_ppi_456_dldesign_0_cycle1_af2pred (protein)
chain: SAQAAAAEKLRALADAIAAASPAYQPAANALRAAAVVAEKSGNGASALALLDAAIAAAAKVPGGAEWAAAIRAAAAEVRAAFA
Q: B18 was tested. Which “binding in a display sort” value did it give?
A: not found

B19: d8r1_design_ppi_198_dldesign_0_cycle1_af2pred (protein)
chain: AAAALQAAAAAAAARLEKLAEEAAADPRLAPAAAAARAAAAQARANPAIAAQLAANTEAFVATYRAAVEEK
Q: With B19 as the binder, how does the “binding in a display sort” value read?
A: not found

B20: d8r1_design_ppi_750_dldesign_0_cycle1_af2pred (protein)
chain: SRLEEARAIAERAAAEAAAAGNVAEAVAIAQRGAAEVVRTLSPEPVEAKAEVLAHHAELAQAVIDALTAAE
Q: With B20 as the binder, how does the “binding in a display sort” value read?
A: not found

B21: d8r1_design_ppi_1408_dldesign_0_cycle1_af2pred (protein)
chain: EESVKASILAAIERGARLLAAENPAAGVAALTVARVLTTTGGLGSAIAGAAAFAAIAAAATGARGAAIGGSVVSFTVKLVEMYK
Q: For B21, which “binding in a display sort” value is on record?
A: not found

B22: d8r1_design_ppi_1135_dldesign_0_cycle1_af2pred (protein)
chain: DPREQFAAAVKEAAAALPDIADQVLALGEQALAAEGQAAADAMKAFVTLVTAAAAKASPEAAKAAGIAAANAMKAVSKIEE
Q: For B22, which “binding in a display sort” value is on record?
A: not found

B23: d8r1_design_ppi_1247_dldesign_0_cycle0_af2pred (protein)
chain: SSDKENSKLIREAMKVIGETLAAARAAVAAGDLEAARAAVAEGVARLEEMAEKSKDEATRETLLRMAEALRAQGAKILA
Q: For B23, which “binding in a display sort” value is on record?
A: not found

B24: d8r1_design_ppi_257_dldesign_0_cycle1_af2pred (protein)
chain: DEKDTATAEALGAISRAIAAAKALAATGDPEEAARLAEAARAAIAEALELAKKTTPSSQAAIEVAAARARAALDAALAKQAARAAA
Q: For B24, which “binding in a display sort” value is on record?
A: not found

B25: d8r1_design_ppi_442_dldesign_0_cycle1_af2pred (protein)
chain: DAAAVAAIAAAAAEAAGLYVRGRAASSKDPAEAKKYYAEADALVAAMLAAGAATSPAVAAAAAAAAATVAATRAALDAIKA
Q: B25 was tested. Which “binding in a display sort” value did it give?
A: not found

B26: d8r1_design_ppi_1006_dldesign_0_cycle0_af2pred (protein)
chain: AAAAAAAKAARTKEVIAKMKELISEAMLAKSEGTGVEALKKAAEEAKKLAKEAKAAGDTAAATVANNAAAFLETAAKAEEEAK
Q: B26 was tested. Which “binding in a display sort” value did it give?
A: not found

B27: d8r1_design_ppi_1191_dldesign_0_cycle1_af2pred (protein)
chain: AKAELKKKAEEYEKLYNAAKAALDVALADPSFSKSAKKAIAQAQVDAAKKALEAAKAYDPSQAPYWQAKLDAAQAALDAI
Q: Which “binding in a display sort” value does the source give for B27 here?
A: not found

B28: d8r1_design_ppi_43_dldesign_0_cycle0_af2pred (protein)
chain: MEALERASRVLAEAARLAMKNPAYAPAFAEVAAAYRETIAAYKESPEAAKEAAERLEKLAAERIAAAKAAL
Q: With B28 as the binder, how does the “binding in a display sort” value read?
A: not found

B29: d8r1_design_ppi_419_dldesign_0_cycle0_af2pred (protein)
chain: SELEEEARKAEEEFRAALAELEAAAAELEKLDPAAGATARRAAEGARGLLELAKKFSVKSQLNVAKSMLRGAERQLAAARARVAALK
Q: For B29, which “binding in a display sort” value is on record?
A: not found

B30: d8r1_design_ppi_219_dldesign_0_cycle1_af2pred (protein)
chain: DARLERVAKVTAEAYAKVAAVAAGEKLPLARRAAALLAAGGFSPEAAAEYFAEAKAIAAEIGPEAAAIIEEAGKAV
Q: How did the “binding in a display sort” value turn out when B30 was run?
A: not found

B31: d8r1_design_ppi_139_dldesign_0_cycle0_af2pred (protein)
chain: EELLEKLKEKAEKVKKLAEEGAEAEELEKARKELGAALSALTRAIAEASPELAAKGREAAAEAAKAAIKAGEKAEELKKA
Q: B31 was tested. Which “binding in a display sort” value did it give?
A: not found

B32: d8r1_design_ppi_493_dldesign_0_cycle1_af2pred (protein)
chain: SDARIAGAVAIMRLGAADADAATGAALREVGAAFAVSPEAGVAKAAELAAALAAARTPAAAAAGAARLAAATALGVAIAAAGA
Q: Which “binding in a display sort” value does the source give for B32 here?
A: not found

B33: d8r1_design_ppi_991_dldesign_0_cycle1_af2pred (protein)
chain: AEAARTAAIAKSIAGLAKLAEKAKDDKSVVRAAATAAAAAAAKDAALGKAAAERLKAAAEATPEEAIATLKAVAAEIAAAAAA
Q: B33 was tested. Which “binding in a display sort” value did it give?
A: not found

B34: d8r1_design_ppi_502_dldesign_0_cycle0_af2pred (protein)
chain: SFEEEKKKADEYMTKAAELAPPELKPAVQNMRDGILKAFEVSPKSALNLAKSALRWVKKHGSEEAAKEMEKALEHLEKAAE
Q: Which “binding in a display sort” value does the source give for B34 here?
A: not found

B35: d8r1_design_ppi_1486_dldesign_0_cycle1_af2pred (protein)
chain: MKELEEAKKEAEKAREELLKAAKEAAKVDPTVATGANNAAEGAKVLIESGSLGAARAGKAIAEAALKKAQAVLDAAQKA
Q: How did the “binding in a display sort” value turn out when B35 was run?
A: not found

B36: d8r1_design_ppi_87_dldesign_0_cycle0_af2pred (protein)
chain: MEEEFDERMRKAAEYLAKMDAALAAIKAAGDRAEAEKLLAELRKAGEEMAKELGEAGKAIKEALEAQAQAALAA
Q: How did the “binding in a display sort” value turn out when B36 was run?
A: not found

B37: d8r1_design_ppi_78_dldesign_0_cycle1_af2pred (protein)
chain: SMKKEEAKKVAEEARKAAKEAEELAKKIGDAKLAQQAKNIAAGADKAAEFGSLNMVKAFLREAKKLKEEAKKKLA
Q: For B37, which “binding in a display sort” value is on record?
A: not found

B38: d8r1_design_ppi_1080_dldesign_0_cycle0_af2pred (protein)
chain: SMESVLKSAESLAEAARRLAAERAAEPELVLRAAENALAGGTKLGEARGPEVAKKVRERMEATLAEIRARLA
Q: B38 was tested. Which “binding in a display sort” value did it give?
A: not found
